Source: PubChem BioAssay (NCI)
This is part of a sample that, as a whole, favours compounds with a hit. Of some 83,000 tested, about 20% had one in any assay.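 Note: values are percent growth. 100 is the growth of untreated cells, values between 100 and 0 indicate rising inhibition; between -100 and 0 indicates cell death.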 A number with no mark means an inactive call. Calls of active or inactive are those of the source.

Test system: SNB-75 CNS
Experiment: NCI-60 one-dose screen, 48 h (100 = growth as untreated, 0 = no growth, -100 = all killed)
Details: 10 µM unless noted
Method: Growth inhibition of the SNB-75 human tumor cell line is measured as a screen for anti-cancer activity. Cells are grown in 96 well plates and exposed to the test compound for 48 hours. Compounds are tested at a single concentration, which is 10^-5 M for most compounds. The reported endpoint is percent growth (GI% or GIPRCNT), where numbers from 0 - 100% represent growth inhibition, and numbers from -100% - 0 represent cell death. For example, a value of 40 represents 60% growth inhibition. A value of 0 means no net growth occurred over the course of the experiment. A value of -40 indicates 40% of cells at the beginning of the experiment died by the end of the experiment. A value of -100 means all cells are dead at the end of the experiment.
NCI-60 Human Tumor Cell Lines Screen was performed using the standard one-dose NCI protocol, which is described in more detail at https://dtp.cancer.gov/discovery_development/nci-60/default.htm.
Compounds with GIPRCNT values below 10 were considered active. Activity score was based on GIPRCNT using the following formula: […]
Score is 0 for GIPRCNT values of 100 or above, 50 for GIPRCNT values of 0, and 100 for GIPRCNT values of -100.

Row | Structure (SMILES) | growth
1 | CC[C@]12CC(C(=O)OC)=C3Nc4ccccc4[C@@]34CCN(C14)[C@@H]1c3cc4c(cc3O[C@@H]1[C@H]2O)NC1=C(C(=O)OC)C[C@@]2(CC)C3N(CC[C@@]143)C[C@H]1O[C@H]12 (stereo not given in full) | -4.96% (active)
2 | O=C(CCCCCCNC(=O)C(O)(O)C(F)(F)F)Nc1ncc(-c2ccc(Br)cc2)s1 | 35.9%
3 | CN1CCN(Cc2ccc(NC(=O)c3cncc(C#Cc4cnc5ccc(OCC(F)F)nn45)c3)cc2C(F)(F)F)CC1 | -95.1% (active)
4 | CN(C)S(=O)(=O)c1ccc(-c2nc(C(Cl)Cl)nc3cc(-c4ccccc4)nn23)cc1 | 84.7%
5 | Brc1ccc(-c2cc(-c3ccc4c(c3)OCCO4)n[nH]2)s1 | 7.95% (active)
6 | O=[N+]([O-])c1ccc(NC(=S)NNC(=S)Nc2ccc(Br)cc2)cc1 | 121%
7 | CC[C@]12C=CCN3CC[C@@]4(c5ccc(OC)cc5N(C)[C@H]4[C@@](O)(C(=O)OC)[C@@H]1OC(=O)CCN1CCc4ccccc4C1)[C@@H]32 | 66.9%
8 | Cc1cccc(N2CCN(C3=C(Cl)C(=O)c4ncccc4C3=O)CC2)c1 | 84.3%
9 | CC(C)NC(=O)c1cc(-c2ccc(NC(=O)Nc3ccc(F)c(C(F)(F)F)c3)cc2)nc2cccnc12 | 80%
10 | CN1CCN(CC#CCn2c3c(c4ccccc42)C[C@]2(C)[C@H]4CC=C5[C@@H]6CC(C)(C)CC[C@]6(C(=O)N6CCOCC6)CC[C@@]5(C)[C@]4(C)CC[C@H]2C3(C)C)CC1 | 88.9%
11 | COc1ccc2[nH]cc(-c3nn4cc(-c5ccncc5)nc4s3)c2c1 | 61.7%
12 | C/C(CC1(O)C(=O)Nc2ccccc21)=N\O (stereo not given) | 92.4%
13 | COc1ccc(-c2cc(-c3ccc(N4CCOCC4)cc3)n3c(n2)nc2ccccc23)cc1OC | 83.3%
14 | CN1CCN(c2ccc(Nc3nc(NCCCNS(=O)(=O)c4ccc(C(F)(F)F)cc4)c4sccc4n3)cc2)CC1 | -79.5% (active)
15 | N#C/C(=C\c1ccc(-c2ccc(Cl)c(Cl)c2)o1)C(=O)Nc1ncc(Cc2ccc(Cl)cc2)s1 | 7.13% (active)
16 | CC(=O)OCCCCN1C=C/C(=C\C(=O)n2ccc3ccccc32)c2ccccc21 | 100%
17 | C#Cc1nc(/C=C/C(=O)NO)cs1 | -94.4% (active)
18 | CC(C)(C)OC(=O)Nc1ccc(-c2cccc(Oc3ccc4nnc(Cl)n4n3)c2)cc1 | 126%
19 | O=C(N/N=C/c1cc2ccccc2nc1Cl)c1cc(-c2nc3ccccc3[nH]2)nc2ccccc12 | 83.2%
20 | Cc1ccc([C@H]2c3[nH]c4ccccc4c3C[C@H]3C(=O)N(CCCCCCC(=O)NO)CC(=O)N23)s1 | 35.8%

Row | Structure (SMILES) | growth
21 | O=C(CSc1nnc(-c2ccc(Cl)cc2)n1-c1ccccc1)Nc1cccc(F)c1 | -14.1% (active)
22 | O=C(CCCCCCN1CC(=O)N2[C@@H](c3ccc(Cl)s3)c3[nH]c4ccccc4c3C[C@H]2C1=O)NO | 22.5%
23 | CCNC(=O)Oc1ccc(/C(=C(/C)c2ccc(OC)cc2)c2ccc(OCCN3CCCCCC3)cc2)cc1 | 59.4%
24 | N#CC1=C2NCCCNc3oc(nc3C#N)Cc3ccccc3CC(=N1)O2 | 92%
25 | CN1CCN(c2ccc(Nc3nc(NCCNC(=O)c4ccc(F)cc4)c4sccc4n3)cc2)CC1 | 91.5%
26 | COc1ccccc1Cn1cc(C#N)c(N)c1C(=O)c1ccc(Br)cc1 | 81.1%
27 | NS(=O)(=O)c1ccc(Nc2nc(N/N=C/C=C/c3ccccc3)nc(Nc3ccccc3)n2)cc1 | 43%
28 | C#C[C@]1(O)CC[C@H]2[C@@H]3CC=C4c5sc(Nc6cc(C)cc(C)c6)nc5CC[C@]4(C)[C@H]3CC[C@@]21C | 10.2%
29 | N#Cc1c(-c2ccc(F)cc2)cc(-c2c[nH]c3ccccc23)nc1-c1c[nH]c2ccccc12 | 98.6%
30 | CNC(=O)c1cc(N2CCc3cc(NC(=O)Nc4ccc(N5CCOCC5)c(C(F)(F)F)c4)ccc32)ccn1 | 38.6%
31 | O=C(CSc1nc2ccccc2c(=O)n1-c1ccccc1)Nc1ccc(S(=O)(=O)Nc2nccs2)cc1 | 57.4%
32 | CCN(CC)S(=O)(=O)c1ccc(-c2nc(C(Cl)Cl)nc3cc(C)nn23)cc1 | 46.7%
33 | O=C1CSC(c2cn(-c3ccccc3)nc2-c2ccc(Cl)cc2)N1c1ccccc1 (stereo not given) | 99.9%
34 | CN1CCN(c2ccc(Nc3nc(NCCCNS(=O)(=O)c4ccccc4)c4sccc4n3)cc2)CC1 | 89.3%
35 | C#C[C@]1(O)CC[C@H]2[C@@H]3CC=C4c5sc(Nc6ccc(C)cn6)nc5CC[C@]4(C)[C@H]3CC[C@@]21C | -12.2% (active)
36 | COC(=O)c1cccc(NC2=CC(=O)C(C)=C(C)C2=O)c1 | 93.4%
37 | N/C(=N\C(N)=N\c1nc2ccccc2s1)c1ccc(Cl)cc1 | 99.1%
38 | Cn1cc(-c2cc3ncnc(Nc4ccc(NC(=O)Nc5cc(C(C)(C)C)on5)cc4)c3s2)cn1 | 6.15% (active)
39 | O=C(Nc1ccccc1)Nc1nc2ccc([N+](=O)[O-])cc2[nH]1 | 84.9%
40 | C#C[C@]1(O)CC[C@H]2[C@@H]3CC=C4c5sc(N6CCN(C)CC6)nc5CC[C@]4(C)[C@H]3CC[C@@]21C | 75.2%
